The values that follow come from PubChem BioAssay AID1347420 (Sanford-Burnham Center for Chemical Genomics, 2020).

As a reminder, the inhibition is the change of the read-out against control, counted positive when it falls.

The campaign covered roughly 1,300 compounds. About 980 (75%) were called active. Another 4% or so got no clear call; they are omitted. Some of the results follow.

For the experiment, the target named is Sulfhydryl oxidase 1 (Homo sapiens) (UniProt O00391). Description: QSOX1 enzyme inhibitors, primary screen, biochemical, HyperBlu H2O2 luminescence, HTS (AID 1347420). Also: values above 100% were filed as inconclusive. The note with it: recombinant QSOX1, HyperBlu H2O2 luminescence; at 12.5 µM; hits give high values; active = any value above zero.
Sulfhydryl oxidase 1 (Homo sapiens), sequence (O00391 whole entry, looked up): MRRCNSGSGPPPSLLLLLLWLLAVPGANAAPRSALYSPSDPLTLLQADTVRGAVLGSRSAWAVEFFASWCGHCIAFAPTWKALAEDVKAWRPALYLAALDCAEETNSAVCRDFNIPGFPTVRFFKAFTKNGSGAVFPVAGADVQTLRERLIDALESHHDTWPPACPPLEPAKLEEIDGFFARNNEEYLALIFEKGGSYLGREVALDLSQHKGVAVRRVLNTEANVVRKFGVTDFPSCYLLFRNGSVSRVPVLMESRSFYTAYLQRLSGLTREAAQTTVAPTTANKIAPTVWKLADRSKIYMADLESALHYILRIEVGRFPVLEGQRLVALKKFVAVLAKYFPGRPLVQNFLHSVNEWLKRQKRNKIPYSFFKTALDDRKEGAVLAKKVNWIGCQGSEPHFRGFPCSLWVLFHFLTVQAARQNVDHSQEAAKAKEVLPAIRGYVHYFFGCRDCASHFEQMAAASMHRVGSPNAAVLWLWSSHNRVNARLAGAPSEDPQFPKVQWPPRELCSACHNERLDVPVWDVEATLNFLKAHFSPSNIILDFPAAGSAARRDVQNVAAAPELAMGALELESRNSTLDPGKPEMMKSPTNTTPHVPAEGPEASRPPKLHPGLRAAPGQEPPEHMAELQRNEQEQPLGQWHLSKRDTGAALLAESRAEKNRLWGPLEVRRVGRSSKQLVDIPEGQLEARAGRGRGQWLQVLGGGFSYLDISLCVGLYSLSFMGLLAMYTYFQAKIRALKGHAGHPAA
As for `C=CCc1cccc(/C=N/NC(=O)CN2CCN(Cc3ccccc3)CC2)c1O`, the inhibition was 1.7% (active).

Consider `C(=C\c1ccccc1)/CN1CCN(C(c2ccccc2)c2ccccc2)CC1`, for which the inhibition was -9.7% (inactive).

On to `NC/C=C\C(=O)O`, for which the inhibition was 7.5% (active).

Consider `C[C@H]1CC2C3CCC4=CC(=O)C=C[C@]4(C)[C@@]3(Cl)[C@@H](O)C[C@]2(C)[C@@]1(O)C(=O)CO` (some centres not stated), for which the inhibition is -10.3% (inactive).

Turning to `NC(N)=NC(N)=Nc1ccccc1`, the inhibition was 6% (active).

Consider `O=[N+]([O-])c1cccc2c(Br)[nH]nc12`, for which the inhibition is 47.4% (active).

Turning to `CCOC(=O)[C@H](CCc1ccccc1)N[C@@H](C)C(=O)N1[C@H](C(=O)O)C[C@H]2CCCC[C@@H]21`, the inhibition is 12.1% (active).

In the case of `CCCNC(=O)NS(=O)(=O)c1ccc(Cl)cc1`, the inhibition is 0.5% (active).

In the case of `c1ccc(C(NCCNC(c2ccccc2)c2ccccc2)c2ccccc2)cc1`, the inhibition was 7.6% (active).

`NS(=O)(=O)C1=[C+]C=[C+]c2c1c([N+](=O)[O-])cc1nc([O-])c([O-])nc21`: the inhibition is 79% (active).

For `CC(C)Cc1ccc([C@H](C)C(=O)O)cc1`, the inhibition is 5.1% (active).

As to `O=C1C(SCCO)=C(SCCO)C(=O)c2ccccc21`, the inhibition is 66.7% (active).

For the molecule `Cc1ccccc1C(OCCN(C)C)c1ccccc1` (configuration not stated), the inhibition was 2.5% (active).

Turning to `C[C@H]1c2cccc(O)c2C(O)=C2C(=O)[C@]3(O)C(O)=C(C(N)=O)C(=O)[C@@H](N(C)C)[C@@H]3[C@@H](O)[C@@H]21`, the inhibition is 39.9% (active).

As for `CCN1CCC[C@H]1CNC(=O)c1c(O)c(Cl)cc(Cl)c1OC`, the inhibition is 14.4% (active).

For `CCn1ccnc1CC1COc2ccccc2O1` (configuration not stated), the inhibition is -2.8% (inactive).

For the molecule `N[C@H](C(=O)O)c1cc(O)cc(O)c1`, the inhibition was 5.6% (active).

Consider `CC1=C(/C=C/C(C)=C/C=C/C(C)=C/C(=O)O)C(C)(C)CCC1`, for which the inhibition is 11.4% (active).

With `CCCC(=O)NCCc1c2n(c3ccc(OC)cc13)CCCc1ccccc1-2`, the inhibition was 50.8% (active).

Take `COc1cc2nc(N(C)CCCNC(=O)C3CCCO3)nc(N)c2cc1OC` (configuration not stated): the inhibition is 0.2% (active).

As for `CN(C)CCCN1c2ccccc2Sc2ccc(C(F)(F)F)cc21`, the inhibition was 83.7% (active).

`O=c1cc(O)cc(/C=C/c2ccc(O)c(O)c2)o1`: the inhibition was 84.2% (active).

With `O=C(/C=C/c1ccc(O)c(O)c1)OCCc1ccccc1`, the inhibition is 98.9% (active).

Consider `CCCCCN(CCCCC)C(=O)C(CCC(=O)O)NC(=O)c1ccc(Cl)c(Cl)c1` (configuration not stated), for which the inhibition is 13.5% (active).

In the case of `Cc1oncc1C(=O)Nc1ccc(C(F)(F)F)cc1`, the inhibition was -3.1% (inactive).

For `CCC(NC(C)C)C(O)c1ccc(O)c(O)c1` (configuration not stated), the inhibition was 38.5% (active).

As to `Nc1ccc(S(=O)(=O)Nc2ccnn2-c2ccccc2)cc1`, the inhibition was 27.9% (active).

With `OCC1NCC(O)C(O)C1O` (configuration not stated), the inhibition is 14.4% (active).

In the case of `CN(C)CCCN1c2ccccc2CCc2ccccc21`, the inhibition is 31.8% (active).

For `CC(C)(C)c1ccc(C(O)CCCN2CCC(C(O)(c3ccccc3)c3ccccc3)CC2)cc1` (configuration not stated), the inhibition is 6.1% (active).

For the molecule `CNCC[C@H](Oc1ccc(C(F)(F)F)cc1)c1ccccc1`, the inhibition was 0.1% (active).

As for `CC1(C)CCC=[N+]1[O-]`, the inhibition is 6.8% (active).

As to `CC1CCN(CC[C@H]2CCCN2S(=O)(=O)c2cccc(O)c2)CC1`, the inhibition is 2.8% (active).

For `NC(N)=NC(=O)Cc1c(Cl)cccc1Cl`, the inhibition is 16.4% (active).

Consider `O=C(Nc1ccc([N+](=O)[O-])cc1Cl)c1cc(Cl)ccc1O`, for which the inhibition is 11.3% (active).

On to `Nc1nc(N)c2nc(-c3ccccc3)c(N)nc2n1`, for which the inhibition was -11.2% (inactive).

For the molecule `COc1cc(/C=C(\C#N)C(=O)Nc2nnc(C(F)(F)F)s2)ccc1OCc1ccc(C(F)(F)F)cc1C(F)(F)F`, the inhibition was -0.4% (inactive).

For `CN(C)C(=O)n1nnnc1Cc1ccc(-c2ccccc2)cc1`, the inhibition is 2.4% (active).

For `c1ccc(C(NCc2cccnc2)(c2ccccc2)c2ccccc2)cc1`, the inhibition was 2.5% (active).

On to `O=C(O)c1cccnc1Nc1cccc(C(F)(F)F)c1`, for which the inhibition is 3.2% (active).

For `O=c1[nH]c2cc(C(F)(F)F)ccc2n1-c1cc(C(F)(F)F)ccc1O`, the inhibition is 11.5% (active).

On to `Brc1c(Br)c(Br)c2[nH]cnc2c1Br`, for which the inhibition is 18.9% (active).

Consider `NCCNS(=O)(=O)c1cccc2c(Cl)cccc12`, for which the inhibition is 0.7% (active).

Turning to `COC(=O)[C@H](NC(=O)c1cc(-c2ccccc2)nc2ccccc12)c1ccccc1`, the inhibition is 4.2% (active).

In the case of `Cc1cccc(C)c1OCC(C)N` (configuration not stated), the inhibition was -6% (inactive).

With `CN1C2CCC1CC(OC(c1ccccc1)c1ccccc1)C2` (configuration not stated), the inhibition was 7.5% (active).

Consider `C[C@H](O)C(=O)C1=Nc2c(nc(N)[nH]c2=O)NC1`, for which the inhibition is 9.2% (active).

Take `N[C@H](C(=O)O)[C@H](O)C(=O)O`: the inhibition was -0.9% (inactive).

On to `OC[C@H]1O[C@H](n2cnc3c(N[C@H]4CCC[C@@H]4O)ncnc32)[C@H](O)[C@@H]1O`, for which the inhibition was 5.7% (active).

Consider `COCCOC(=O)C1=C(C)NC(C)=C(C(=O)OC(C)C)C1c1cccc([N+](=O)[O-])c1` (configuration not stated), for which the inhibition was 16.8% (active).

`N#CC(C#N)=C(N)/C(C#N)=C/c1ccc(O)cc1`: the inhibition is 85.4% (active).

For `CCN(CC)C(=O)c1ccc(O)c(OC)c1`, the inhibition was 17.3% (active).

As to `O[Si](CCCN1CCCCC1)(c1ccc(F)cc1)C1CCCCC1` (configuration not stated), the inhibition was 4.4% (active).

With `CCCC[C@@]1(C2CCCC2)Cc2cc(OCC(=O)O)c(Cl)c(Cl)c2C1=O`, the inhibition is 25.1% (active).

Turning to `CCCCCCCCc1ccc(-c2ccc(C(=O)O)cc2)cc1`, the inhibition is 14.5% (active).

Turning to `Cc1ccc(S(=O)(=O)/C=C/C#N)cc1`, the inhibition was 10.5% (active).

As for `CC(N)(Cc1ccc(O)c(O)c1)C(=O)O` (configuration not stated), the inhibition was 31.2% (active).

Consider `CC(C)(C)NCC(O)COc1cccc2[nH]c(=O)[nH]c12` (configuration not stated), for which the inhibition was 14% (active).

Turning to `Oc1ccc(/C=C/c2cc(O)cc(O)c2)cc1`, the inhibition is 78% (active).

As for `NC[C@@H]1O[C@H](C23CC4CC(CC(C4)C2)C3)Cc2c1ccc(O)c2O`, the inhibition is 54% (active).

`CCN(CC)CCNC(=O)c1ccc(NC(C)=O)cc1`: the inhibition is -4.7% (inactive).

For the molecule `COc1ccccc1CNCCCCCCNCCCCCCCCNCCCCCCCNc1ccccc1OC`, the inhibition was 0.8% (active).

For `Cn1cnc2c1c(=O)[nH]c(=O)n2C`, the inhibition is 0% (inactive).

On to `O=C1CCC(N2C(=O)c3ccccc3C2=O)C(=O)N1` (configuration not stated), for which the inhibition is 3% (active).

Regarding `CC(=O)[C@@]1(O)CC[C@H]2[C@@H]3CCC4=CC(=O)CC[C@]4(C)[C@H]3CC[C@@]21C`, the inhibition was 0.7% (active).

As for `NS(=O)(=O)c1cc2c(cc1Cl)NC=NS2(=O)=O`, the inhibition was 4.3% (active).

For the molecule `Cc1nc2c([nH]1)c(=O)n(C)c(=O)n2Cc1ccco1`, the inhibition is 10.1% (active).
